The panel holds about 83,000 compounds, 20% with a hit somewhere; the sample as a whole holds those more often.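 Each cell line was grown in a 96-well plate and treated with one concentration of compound for 48 hours. Values below 10 were considered active.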 Active and inactive are the calls of the source.
Tests used:
Experiment in all cases: NCI-60 one-dose screen, 48 h (100 = growth as untreated, 0 = no growth, -100 = all killed)
Details in all cases: 10 µM unless noted
HCT-15 colon = tested on: HCT-15 colon
HT29 colon = tested on: HT29 colon
SNB-75 CNS = tested on: SNB-75 CNS
SNB-19 CNS = tested on: SNB-19 CNS
PC-3 prostate = tested on: PC-3 prostate
SK-MEL-5 melanoma = tested on: SK-MEL-5 melanoma
UACC-62 melanoma = tested on: UACC-62 melanoma
LOX IMVI melanoma = tested on: LOX IMVI melanoma
SK-MEL-28 melanoma = tested on: SK-MEL-28 melanoma

Measured: growth

C=CC(=O)Nc1cccc(-c2nc(SC)nc(Nc3cccc(OC)c3)c2C#N)c1
inactive: HCT-15 colon 52.5% | HT29 colon 56.9% | SNB-75 CNS 18% | SNB-19 CNS 66.9% | PC-3 prostate 53.1% | SK-MEL-5 melanoma 77% | UACC-62 melanoma 78.1% | LOX IMVI melanoma 72.1% | SK-MEL-28 melanoma 87%

C=CC(=O)Nc1cccc(-c2nc(SC)nc(Nc3ccccc3OC)c2C#N)c1
active: HT29 colon 2.25%
inactive: HCT-15 colon 16.9% | SNB-75 CNS 24.4% | SNB-19 CNS 74.5% | PC-3 prostate 31.9% | SK-MEL-5 melanoma 66.7% | UACC-62 melanoma 75% | LOX IMVI melanoma 16.9% | SK-MEL-28 melanoma 50.8%

COc1ccc(-c2cc(NC(=O)Nc3ccc4ncsc4c3)no2)cc1
inactive: HCT-15 colon 96.5% | HT29 colon 97.2% | SNB-75 CNS 60.2% | SNB-19 CNS 92.9% | PC-3 prostate 92.6% | SK-MEL-5 melanoma 99.5% | UACC-62 melanoma 95.9% | LOX IMVI melanoma 102% | SK-MEL-28 melanoma 108%

O=C1/C(=C/c2cn(-c3ccccc3)nc2-c2ccccc2)SC(=S)N1CCc1ccccc1
inactive: HCT-15 colon 106% | HT29 colon 104% | SNB-75 CNS 71.9% | SNB-19 CNS 99% | PC-3 prostate 100% | SK-MEL-5 melanoma 101% | UACC-62 melanoma 98% | LOX IMVI melanoma 99.3% | SK-MEL-28 melanoma 118%

N#CCCN=Nc1c(O)[nH]c2ccc(F)cc12
inactive: HCT-15 colon 101% | HT29 colon 110% | SNB-75 CNS 62.7% | SNB-19 CNS 101% | PC-3 prostate 95.2% | SK-MEL-5 melanoma 99.5% | UACC-62 melanoma 102% | LOX IMVI melanoma 94.5% | SK-MEL-28 melanoma 107%

C=C(C)[C@@H]1CC[C@]2(C(=O)OC)CC[C@]3(C)[C@H](CC[C@@H]4[C@@]5(C)C/C(=C/c6cccc(I)c6)C(=O)C(C)(C)[C@@H]5CC[C@]43C)[C@@H]12
inactive: HCT-15 colon 99.3% | HT29 colon 107% | SNB-75 CNS 89.2% | SNB-19 CNS 94% | PC-3 prostate 96% | UACC-62 melanoma 96.5% | LOX IMVI melanoma 91.9%

COc1cc(CNc2oc(-c3ccccc3)c(-c3ccccc3)c2C#N)cc(CN2CCN(C)CC2)c1O
inactive: SNB-75 CNS 52.4% | SNB-19 CNS 83.3% | PC-3 prostate 57.6% | SK-MEL-5 melanoma 49.8% | UACC-62 melanoma 91.1%
active: HCT-15 colon -55.9% | HT29 colon 5.27% | LOX IMVI melanoma -74.6% | SK-MEL-28 melanoma -38.4%

CC(C)(O)c1cn(CCCCN2C(=O)C(=O)c3ccccc32)nn1
inactive: HCT-15 colon 101% | HT29 colon 107% | SNB-75 CNS 68% | SNB-19 CNS 95.9% | PC-3 prostate 96.3% | SK-MEL-5 melanoma 99.7% | UACC-62 melanoma 98.1% | SK-MEL-28 melanoma 113%

CN(C)S(=O)(=O)c1ccc(S(=O)(=O)Nc2cccc(Cl)c2N2CCCCC2)cc1
inactive: HCT-15 colon 79.9% | HT29 colon 91.8% | SNB-75 CNS 64.2% | SNB-19 CNS 84.9% | PC-3 prostate 60.3% | SK-MEL-5 melanoma 80.7% | UACC-62 melanoma 57.8% | LOX IMVI melanoma 67.4% | SK-MEL-28 melanoma 59.9%

COc1cc(C=Nc2oc(-c3ccccc3)c(-c3ccccc3)c2C#N)cc(CN2CCCCC2)c1O
inactive: HCT-15 colon 95.4% | HT29 colon 102% | SNB-75 CNS 66.6% | SNB-19 CNS 98.6% | PC-3 prostate 93.2% | SK-MEL-5 melanoma 98.4% | LOX IMVI melanoma 87.7% | SK-MEL-28 melanoma 110%

N#Cc1c(-c2ccc(Cl)cc2)nc(N/N=C/c2cccc(Br)c2)nc1N1CCOCC1
active: HCT-15 colon 8.41%
inactive: HT29 colon 29% | SNB-75 CNS 76.8% | SNB-19 CNS 107% | PC-3 prostate 61.2% | SK-MEL-5 melanoma 85.6% | UACC-62 melanoma 92.6% | LOX IMVI melanoma 79.8% | SK-MEL-28 melanoma 99.5%

CC(=O)O[C@H]1CC[C@]2(C)[C@H]3CC=C4[C@@H]5CC(C)(C)CC[C@]5(C(=O)NCCNCCNCCN)CC[C@@]4(C)[C@]3(C)CC[C@H]2C1(C)C
inactive: SNB-75 CNS 71% | SNB-19 CNS 92.6% | PC-3 prostate 38.9% | SK-MEL-5 melanoma 90.7% | UACC-62 melanoma 93.9% | SK-MEL-28 melanoma 93.1%
active: HCT-15 colon -74.8% | HT29 colon -47.7%

CNC(=O)c1cc(Oc2ccc(NC(=O)Nc3ccc(Cl)c(SC)c3)c(F)c2)ccn1
inactive: HCT-15 colon 50% | HT29 colon 30% | SNB-75 CNS 71% | SNB-19 CNS 75% | PC-3 prostate 34.2% | UACC-62 melanoma 28% | LOX IMVI melanoma 37.7%

CCCN1CCN(c2ccc3nc(-c4ccc5nc(-c6ccc(OCC)cc6)[nH]c5c4)[nH]c3c2)CC1
inactive: SNB-75 CNS 50.3% | SNB-19 CNS 62% | SK-MEL-5 melanoma 28.9% | UACC-62 melanoma 51.4% | SK-MEL-28 melanoma 48.4%
active: HCT-15 colon -56.5% | HT29 colon -69% | PC-3 prostate -69.5% | LOX IMVI melanoma -95%

COc1ccc(/C=C(\C#N)C(=O)Nc2cccc(Nc3nc(SC)nc(-c4cccc([N+](=O)[O-])c4)c3C#N)c2)cc1OC
inactive: HCT-15 colon 95.3% | HT29 colon 113% | SNB-75 CNS 92% | SNB-19 CNS 104% | PC-3 prostate 94.8% | SK-MEL-5 melanoma 94.8% | UACC-62 melanoma 97% | SK-MEL-28 melanoma 105%

COc1cc2nc(N3CCCC3)nc(NCc3ccccc3)c2cc1OC
inactive: HT29 colon 18.7% | SNB-75 CNS 69.1% | SNB-19 CNS 95.6% | PC-3 prostate 67.2% | SK-MEL-5 melanoma 67.8% | UACC-62 melanoma 97.3% | SK-MEL-28 melanoma 57%
active: HCT-15 colon 6.07%

COc1cccc(-c2nn(C(C)(C)C)cc2-c2ccnc(NCCCNS(=O)(=O)c3cccc4ccccc34)c2)c1
inactive: HCT-15 colon 108% | HT29 colon 103% | SNB-75 CNS 71.2% | SNB-19 CNS 100% | PC-3 prostate 106% | SK-MEL-5 melanoma 100% | UACC-62 melanoma 108% | LOX IMVI melanoma 99.8% | SK-MEL-28 melanoma 112%

Cc1cc(NS(=O)(=O)c2ccc(-c3cnc(C4CC4)o3)cc2)ccc1Cl
inactive: HCT-15 colon 17% | SNB-19 CNS 44.3% | PC-3 prostate 24.7% | SK-MEL-5 melanoma 24.8% | UACC-62 melanoma 26.4% | LOX IMVI melanoma 46.5% | SK-MEL-28 melanoma 50.5%
active: HT29 colon -17.1% | SNB-75 CNS -0.004%

COc1cc2nc(N3CCCC3)nc(Nc3ccccc3)c2cc1OC
active: HCT-15 colon -42.6% | HT29 colon -71% | SK-MEL-5 melanoma -97.8% | UACC-62 melanoma -76.1% | LOX IMVI melanoma -92.6% | SK-MEL-28 melanoma -91.3%
inactive: SNB-75 CNS 99.5% | SNB-19 CNS 49.9% | PC-3 prostate 29.4%

COc1cc2nc(N3CCCC3)nc(NCCc3ccccc3)c2cc1OC
inactive: SNB-75 CNS 93.5% | SNB-19 CNS 87.6% | PC-3 prostate 67% | SK-MEL-5 melanoma 90.3% | UACC-62 melanoma 94.7% | SK-MEL-28 melanoma 88.6%
active: HCT-15 colon -55.1% | HT29 colon 5.28%

O=C1c2cc3c(cc2-c2c1c1cc(F)c(F)cc1c(=O)n2CCCn1ccnc1)OCO3
inactive: SNB-75 CNS 24.4% | SNB-19 CNS 15.7% | SK-MEL-28 melanoma 34.8%
active: HCT-15 colon 4.66% | HT29 colon 3.52% | PC-3 prostate 9.43% | SK-MEL-5 melanoma -74.9% | UACC-62 melanoma -61.4% | LOX IMVI melanoma -20.4%

CC(C)C1=C[C@@]23CC[C@@H]4[C@](C)(CCC[C@@]4(C)C(=O)N4CCCNCC4)[C@H]2C[C@@H]1[C@H]1C(=O)CCC(=O)[C@H]13
inactive: HCT-15 colon 97.5% | HT29 colon 108% | SNB-75 CNS 63.5% | SNB-19 CNS 99.5% | PC-3 prostate 93% | SK-MEL-5 melanoma 97.7% | UACC-62 melanoma 98.2% | LOX IMVI melanoma 92.1% | SK-MEL-28 melanoma 109%

CC(=O)O[C@H]1CC[C@]2(C)[C@H]3CC=C4[C@@H]5CC(C)(C)CC[C@]5(C(=O)NCCNCCN)CC[C@@]4(C)[C@]3(C)CC[C@H]2C1(C)C
inactive: SNB-75 CNS 88% | SK-MEL-5 melanoma 71.4%
active: HCT-15 colon -89.3% | HT29 colon -92.8% | SNB-19 CNS 2.09% | PC-3 prostate -44.3% | UACC-62 melanoma -21.2% | LOX IMVI melanoma -100% | SK-MEL-28 melanoma -85.6%

C=CC(=O)Nc1cccc(-c2nc(SC)nc(NCCN3CCOCC3)c2C#N)c1
inactive: HCT-15 colon 90.1% | HT29 colon 89.4% | SNB-75 CNS 44.8% | SNB-19 CNS 88.5% | PC-3 prostate 92.7% | SK-MEL-5 melanoma 94.9% | UACC-62 melanoma 86.7% | LOX IMVI melanoma 85.5% | SK-MEL-28 melanoma 114%

O=S(=O)(Nc1ccc(Cl)c(F)c1)c1ccc(-c2cnc(C3CC3)o2)cc1
inactive: HCT-15 colon 21.1% | SNB-19 CNS 44.9% | PC-3 prostate 29.9% | SK-MEL-5 melanoma 17.4% | UACC-62 melanoma 24.8% | LOX IMVI melanoma 40.3% | SK-MEL-28 melanoma 58.5%
active: HT29 colon -6.67% | SNB-75 CNS -7.32%

Cc1oc(-c2ccc(Cl)cc2Cl)cc1C(=O)Nc1nccs1
inactive: HCT-15 colon 85.6% | HT29 colon 86.6% | SNB-75 CNS 84.4% | SNB-19 CNS 98.8% | PC-3 prostate 96.6% | SK-MEL-5 melanoma 97.1% | LOX IMVI melanoma 79.1% | SK-MEL-28 melanoma 105%

O=C(N=Nc1c(O)[nH]c2ccccc12)c1cc(-c2ccccc2)on1
inactive: HCT-15 colon 102% | HT29 colon 104% | SNB-75 CNS 53.7% | SNB-19 CNS 100% | PC-3 prostate 101% | SK-MEL-5 melanoma 100% | UACC-62 melanoma 99.6% | SK-MEL-28 melanoma 108%

O=C1CC(=NCC(=O)n2c(-c3ccccc3)nc3ccccc32)NN1
inactive: HCT-15 colon 99.1% | HT29 colon 108% | SNB-75 CNS 66.6% | SNB-19 CNS 97.7% | PC-3 prostate 99.2% | SK-MEL-5 melanoma 96.6% | UACC-62 melanoma 94.9% | LOX IMVI melanoma 89.9% | SK-MEL-28 melanoma 118%

O=C1NC(=S)NC(=O)C1CC(=O)n1c(-c2ccccc2)nc2ccccc21
inactive: HCT-15 colon 94.3% | HT29 colon 106% | SNB-75 CNS 66.5% | SNB-19 CNS 94.8% | PC-3 prostate 97.7% | SK-MEL-5 melanoma 98.5% | UACC-62 melanoma 94.9% | LOX IMVI melanoma 88.7% | SK-MEL-28 melanoma 112%
